Bioassay records: PubChem, Broad Institute
MLL AF4-AF9 inh = inhibitors of AF4 peptide binding to AF9, primary screen, biochemical, AlphaScreen, biotin-AF4 peptide, FLAG-AF9, single point | actives 0.47% (n = 350,000) | Protein AF-9 (Homo sapiens), P42568 | inhibition, % at 10 µM | AID 651704, 2012;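 active = every replicate reaching a set inhibition limit, whatever the replicate mean, cut at about 25% in these data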
Casp6 inh = human caspase-6 inhibitors, primary screen, biochemical, VEID-R110 fluorescence, single point, set 2. actives 0.53% (n = 350,000). purified caspase-6, Z-VEID-R110 cleavage fluorescence. inhibition, % at 12.5 µM. P55212;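 active = mean inhibition across replicates at least about 35%, with every replicate also reaching that limit, limit read from the data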
RAD52 anneal inh = RAD52 DNA annealing inhibitors, primary screen, biochemical, FRET, single point, set 2; AID 651710, 2012; recombinant RAD52 DNA annealing, FRET fluorescence; inhibition, % at 18.7 µM; actives 0.46% (n = 360,000); DNA repair protein RAD52 homolog (Homo sapiens), P43351;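 active = every replicate showing at least 50% inhibition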
NSD2 HMT inh = NSD2 histone methyltransferase inhibitors, primary screen, biochemical, AlphaScreen, single concentration, set 2; Histone-lysine N-methyltransferase NSD2 (Homo sapiens), O96028; NSD2 peptide methylation, 120 min; inhibition, % at 12.5 µM; actives 0.54% (n = 310,000); in the data active = inhibition above about 50%
Target sequence (O96028 whole entry, looked up): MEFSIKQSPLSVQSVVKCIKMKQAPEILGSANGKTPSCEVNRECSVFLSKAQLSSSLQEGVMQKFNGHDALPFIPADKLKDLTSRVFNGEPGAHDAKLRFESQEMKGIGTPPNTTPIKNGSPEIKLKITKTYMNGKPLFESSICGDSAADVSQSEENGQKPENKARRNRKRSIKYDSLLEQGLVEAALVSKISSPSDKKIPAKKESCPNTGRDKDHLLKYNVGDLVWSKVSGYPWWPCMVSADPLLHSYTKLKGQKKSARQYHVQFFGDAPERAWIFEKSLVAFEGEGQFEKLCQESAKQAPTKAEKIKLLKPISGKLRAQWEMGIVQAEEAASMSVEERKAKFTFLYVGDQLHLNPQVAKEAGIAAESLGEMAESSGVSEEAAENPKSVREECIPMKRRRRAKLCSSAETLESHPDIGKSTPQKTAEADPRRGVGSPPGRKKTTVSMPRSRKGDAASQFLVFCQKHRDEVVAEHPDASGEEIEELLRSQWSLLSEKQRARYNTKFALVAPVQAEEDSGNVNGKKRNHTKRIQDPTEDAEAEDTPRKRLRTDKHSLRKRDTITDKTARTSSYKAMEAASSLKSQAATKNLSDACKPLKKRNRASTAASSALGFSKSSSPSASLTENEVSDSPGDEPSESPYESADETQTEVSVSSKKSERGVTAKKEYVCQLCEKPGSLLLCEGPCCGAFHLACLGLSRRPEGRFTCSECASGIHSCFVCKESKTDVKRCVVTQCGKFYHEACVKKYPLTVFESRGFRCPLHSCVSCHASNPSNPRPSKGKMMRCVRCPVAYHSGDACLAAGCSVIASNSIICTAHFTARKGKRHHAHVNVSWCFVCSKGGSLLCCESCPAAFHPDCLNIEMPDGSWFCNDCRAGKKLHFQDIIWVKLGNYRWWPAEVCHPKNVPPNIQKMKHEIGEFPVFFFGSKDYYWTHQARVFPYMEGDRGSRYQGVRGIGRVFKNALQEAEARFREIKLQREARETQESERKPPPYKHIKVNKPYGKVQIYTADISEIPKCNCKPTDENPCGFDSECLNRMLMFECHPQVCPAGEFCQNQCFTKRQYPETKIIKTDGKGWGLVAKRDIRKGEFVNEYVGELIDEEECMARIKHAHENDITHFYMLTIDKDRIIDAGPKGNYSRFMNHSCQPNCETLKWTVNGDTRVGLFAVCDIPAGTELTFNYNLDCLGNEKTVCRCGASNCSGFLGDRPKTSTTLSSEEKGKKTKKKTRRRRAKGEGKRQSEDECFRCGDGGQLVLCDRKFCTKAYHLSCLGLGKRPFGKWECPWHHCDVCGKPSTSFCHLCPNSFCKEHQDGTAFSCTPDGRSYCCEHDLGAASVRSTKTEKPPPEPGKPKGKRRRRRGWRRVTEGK
miR-122 sensor = miR-122 Renilla sensor signal increase in Huh7, primary screen, miR-122 inhibitor project, cell-based, single point, plate reader; Huh7 miR-122 Renilla luciferase sensor, 48 h; neutral wells = 0, positive control = 100; activation (reporter increase), % at 12.5 µM; actives 0.3% (n = 340,000);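 active = mean replicate activation score at least 90 and every replicate individually at or above 90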;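 also: higher luciferase means less miR-122 activity so hits act as miR-122 inhibitors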
Large screens that a line does not name were inactive; [ ] = dose if it differs, or a comment. Compounds with a hit are over-represented: about 1.5% of the library has one in this group of screens.

C[C@@H]1CN([C@H](C)CO)C(=O)c2cccc(NS(=O)(=O)c3cccs3)c2O[C@@H]1CN(C)Cc1ccc(C(F)(F)F)cc1	none (no result: NSD2 HMT inh)
CN1[C@@H]2Cn3c(ccc(-c4cccc(F)c4)c3=O)[C@H]1[C@@H](C(=O)N1CCCCC1)[C@@H]2CO	none (no result: NSD2 HMT inh)
C[C@H]1CCCCO[C@H](CN(C)C(=O)Nc2ccc3c(c2)OCO3)[C@@H](C)CN([C@@H](C)CO)C(=O)c2cc(NC(=O)NC3CCCCC3)ccc2O1	none (no result: MLL AF4-AF9 inh, Casp6 inh, RAD52 anneal inh, NSD2 HMT inh)
COc1cccc(CN2[C@@H]3CNC[C@H]2[C@H]3c2ccc(-c3ccccc3OC)cc2)c1	none (no result: NSD2 HMT inh, miR-122 sensor)
O=C(Nc1ccccc1)N1C[C@@H]2N[C@H](C1)[C@@H]2c1ccc(/C=C/c2ccccc2)cc1	MLL AF4-AF9 inh 28.8, RAD52 anneal inh 72.2 (no result: NSD2 HMT inh, miR-122 sensor)
COc1cccc(-c2ccc3n(c2=O)C[C@@H]2[C@@H](CO)[C@H](C(=O)N4CCCCC4)N(C)[C@H]32)c1	none (no result: NSD2 HMT inh)
COc1ccc(/C=C/C(=O)c2ccc(O)cc2)cc1CN1CCOCC1	none (no result: MLL AF4-AF9 inh, Casp6 inh, RAD52 anneal inh, miR-122 sensor)
O=C(NN1C(=O)/C(=C/C=C/c2ccco2)SC1=S)c1ccccc1O	Casp6 inh 92 (no result: NSD2 HMT inh)
O=C(O)CCCn1c(O)c(C=C2N=c3ccccc3=N2)sc1=S	Casp6 inh 41 (no result: NSD2 HMT inh)
COc1ccc(C#Cc2ccc([C@@H]3[C@H]4CN(Cc5ccccc5F)CCCCN4[C@H]3CO)cc2)cc1	none (no result: MLL AF4-AF9 inh, Casp6 inh, NSD2 HMT inh)
Cn1cccc1/C=C1\SC(=S)N(NC(=O)c2ccccc2O)C1=O	none (no result: NSD2 HMT inh, miR-122 sensor)
Cc1ccc(S(=O)(=O)N2[C@@H]3CNC[C@H]2C3c2ccc(-c3ccc(C#N)cc3)cc2)cc1 (some centres not stated)	RAD52 anneal inh 55 (no result: NSD2 HMT inh, miR-122 sensor)
COc1cc(CC2COC(c3ccc(O)c(OC)c3)C2COC(C)=O)ccc1O (configuration not stated)	Casp6 inh 58 (no result: NSD2 HMT inh)
CCOc1ccc(CNC(=O)CS(=O)(=O)Cc2nc(-c3ccc(OC)cc3)oc2C)cc1	MLL AF4-AF9 inh 48.1 (no result: NSD2 HMT inh, miR-122 sensor)
C[C@@H]1CN([C@H](C)CO)C(=O)c2cccc(NC(=O)Nc3ccccc3)c2O[C@H]1CN(C)Cc1ccc(C(F)(F)F)cc1	miR-122 sensor 107[16.7 µM] (no result: NSD2 HMT inh)
C[C@@H]1CCCCO[C@@H](CN(C)C(=O)Nc2ccc(F)cc2)[C@H](C)CN([C@@H](C)CO)C(=O)c2cc(NC(=O)CCCN(C)C)ccc2O1	none (no result: NSD2 HMT inh)
O=C(NCC1CCCO1)C(c1cccs1)N(Cc1cccs1)C(=O)Cn1nnc(-c2cccs2)n1 (configuration not stated)	miR-122 sensor 115.8 (no result: MLL AF4-AF9 inh, Casp6 inh, RAD52 anneal inh)
Cc1ccc(-c2nn3c(C)nnc3s2)cc1NC(=O)c1cccs1	none (no result: MLL AF4-AF9 inh, Casp6 inh, RAD52 anneal inh)
COc1ccc(/C=C/C(=O)C23CC4CC(CC(C4)C2)C3)cc1CN1CCOCC1	MLL AF4-AF9 inh 26 (no result: miR-122 sensor)
COc1cc2c(cc1OC)C(=O)C(Br)CC2 (configuration not stated)	NSD2 HMT inh 140 (no result: MLL AF4-AF9 inh, Casp6 inh, RAD52 anneal inh, miR-122 sensor)
O=C(COc1ccc(Br)cc1CO)Nc1ccccc1	none (no result: MLL AF4-AF9 inh, Casp6 inh, RAD52 anneal inh)
FC(F)Sc1ccc(NC(=S)NC2CCCCC2)cc1	miR-122 sensor 121 (no result: MLL AF4-AF9 inh, Casp6 inh, RAD52 anneal inh)
N#Cc1ccc(CSC2=NCCN2)cc1	none (no result: miR-122 sensor)
O=C1NCCC12C(=O)Nc1ccccc12 (configuration not stated)	none (no result: NSD2 HMT inh)
CCN=c1scc(C)n1/N=C/c1ccc(O)c(O)c1O	none (no result: MLL AF4-AF9 inh, Casp6 inh, RAD52 anneal inh, NSD2 HMT inh)
CNC(=O)C[C@H]1CC[C@H]2[C@@H](COc3ccc(NC(=O)c4ccno4)cc3C(=O)N2C)O1	none (no result: MLL AF4-AF9 inh, Casp6 inh, RAD52 anneal inh, NSD2 HMT inh)
COCC(=O)N(C)C[C@H]1Oc2cc(-c3ccc(C#N)cc3)ccc2S(=O)(=O)N([C@@H](C)CO)C[C@@H]1C	none (no result: NSD2 HMT inh)
OCC1OC(n2cnc3c(NCc4ccccc4O)ncnc32)C(O)C1O (configuration not stated)	miR-122 sensor 572
O=C([C@@H]1[C@@H](CO)[C@@H]2Cn3c(cccc3=O)[C@@H]2N1C(=O)C1CCCC1)N1CCOCC1	none (no result: NSD2 HMT inh, miR-122 sensor)
Cc1ccccc1-c1ccc([C@H]2[C@H](CO)N3CCCCN(C(=O)CN4CCOCC4)C[C@@H]23)cc1	none (no result: NSD2 HMT inh)
Cc1ccc(S(=O)(=O)Nc2ccc3nc(C)sc3c2)c(C)c1	none
CN=c1scc(-c2ccc(F)cc2)n1/N=C/c1ccc(O)c(O)c1	MLL AF4-AF9 inh 59 (no result: NSD2 HMT inh, miR-122 sensor)
COCCn1c(SCC(=O)Nc2cc(C)on2)nnc1-c1ccco1	none (no result: MLL AF4-AF9 inh, Casp6 inh, RAD52 anneal inh)
COC1=C(Nc2ccc(C)cc2)C(=O)c2ccccc2C1=O	MLL AF4-AF9 inh 37, NSD2 HMT inh 78 (no result: miR-122 sensor)
O=C(N/N=C\C=C\c1ccc([N+](=O)[O-])o1)c1cccs1	Casp6 inh 56
O=C(O)c1ccc(N2C(=O)CC(N3CCN(c4cccc(C(F)(F)F)c4)CC3)C2=O)cc1 (configuration not stated)	Casp6 inh 90
C[C@H](CO)N1C[C@H](C)[C@H](CN(C)Cc2ccc3c(c2)OCO3)OCCCC[C@H](C)Oc2ccc(N(C)C)cc2C1=O	none (no result: NSD2 HMT inh)
Cc1ccc(C)c(NC(=O)CSc2nnc(CSc3nc(C)cc(C)n3)n2Cc2ccco2)c1	miR-122 sensor 119 (no result: MLL AF4-AF9 inh, Casp6 inh, RAD52 anneal inh)
COC(=O)C[C@@H]1C=C[C@H](NS(=O)(=O)c2ccc(OC)cc2)[C@@H](CO)O1	none (no result: NSD2 HMT inh, miR-122 sensor)
COc1ccc(NC(=O)N2CCCCN3[C@@H](CO)[C@@H](c4ccc(C#Cc5ccccn5)cc4)[C@@H]3C2)cc1	RAD52 anneal inh 61.5 (no result: NSD2 HMT inh)
O=C(C[C@H]1C[C@H](C(=O)N2CCCCC2)[C@@]2(CCc3ccccc3)c3[nH]c4cc(-c5ccco5)ccc4c3CCN2C1=O)NCCN1CCOCC1	MLL AF4-AF9 inh 26 (no result: NSD2 HMT inh)
O=C(C[C@@H]1C[C@@H]2c3cc(NC(=O)C4CCC4)ccc3O[C@@H]2[C@@H](CO)O1)NCc1ccccn1	none (no result: NSD2 HMT inh)
C[C@H](CO)N1C[C@H](C)[C@@H](CN(C)S(C)(=O)=O)Oc2c(NC(=O)c3nc4ccccc4s3)cccc2C1=O	none (no result: RAD52 anneal inh, NSD2 HMT inh)
O=C(C1CCCC1)N1C[C@@H]2N[C@H](C1)C2c1ccc(/C=C/c2ccccc2)cc1 (some centres not stated)	RAD52 anneal inh 58.0 (no result: NSD2 HMT inh, miR-122 sensor)
Cc1nc2cc(NS(=O)(=O)c3c(C)c(C)cc(C)c3C)ccc2s1	miR-122 sensor 313 (no result: MLL AF4-AF9 inh, Casp6 inh, RAD52 anneal inh)
CCOC(=O)c1c(C)oc2c1c(C=NCC1CCCO1)c(O)c1ccccc12 (configuration not stated)	NSD2 HMT inh 99 (no result: MLL AF4-AF9 inh, Casp6 inh, RAD52 anneal inh)
C[C@@H]1CN([C@H](C)CO)S(=O)(=O)c2ccc(C#CC3(O)CCCC3)cc2O[C@H]1CN(C)C(=O)c1ccccc1	none (no result: NSD2 HMT inh)
CCC1CCCCN1Cc1c(O)ccc2c(=O)c(-c3ccccc3OC)coc12 (configuration not stated)	MLL AF4-AF9 inh 29
CCCC(=O)Nc1ccc2c(c1)C(=O)N(C)[C@H]1CC[C@@H](CC(=O)NCCOC)O[C@@H]1CO2	none (no result: MLL AF4-AF9 inh, Casp6 inh, RAD52 anneal inh, NSD2 HMT inh)
C[C@@H]1CCCCO[C@@H](CN(C)Cc2ccc(C(F)(F)F)cc2)[C@H](C)CN([C@@H](C)CO)C(=O)c2cc(NS(=O)(=O)c3ccc(F)cc3)ccc2O1	none (no result: NSD2 HMT inh)
C[C@H](CO)N1C[C@H](C)[C@@H](CN(C)Cc2ccc(C(=O)Nc3ccccc3N)cc2)Oc2c(NC(=O)Nc3ccccc3)cccc2C1=O	miR-122 sensor 97[16.7 µM] (no result: Casp6 inh, NSD2 HMT inh)
O=C(C1CC1)N1CC2(C1)[C@H](c1ccccc1)[C@H](CO)N2CCC(F)(F)F	none (no result: NSD2 HMT inh, miR-122 sensor)
Fc1cccc(CCN2CCNC[C@@H]2Cc2ccccc2)c1	none (no result: NSD2 HMT inh, miR-122 sensor)
